Our source for the cell count values is the supplement of paper PMC4709259.

The structures appear in SMILES notation. Where a name gives a salt, the structure may show the parent alone. ± gives the standard deviation.

The test system of this assay is Jurkat. The experiment in a line: cell count relative to DMSO control (fraction of control); higher = more cells (less growth inhibition). The following applies: 48 h.
`C[C@]12C=CC(=O)N[C@@H]1CC[C@@H]1[C@@H]2CC[C@]2(C)[C@@H](C(=O)Nc3cc(C(F)(F)F)ccc3C(F)(F)F)CC[C@@H]12` [Dutasteride] (concentration: 25 µM) came in with a cell count of 0.636 ± 0.17.
Regarding `CCc1ccc(CCOc2ccc(CC3SC(=O)NC3=O)cc2)nc1` (stereo not drawn) [Pioglitazone·HCl] (concentration: 25 µM), the cell count was found to be 0.906 ± 0.16.
Compound `Oc1ccc(C2CNCCc3c2cc(O)c(O)c3Cl)cc1` (stereo not drawn) [Fenoldopam Mesylate] (concentration: 25 µM) showed a cell count of 0.272 ± 0.13.
`CC1=C(C(=O)O)N2C(=O)[C@@H](NC(=O)[C@H](N)c3ccc(O)cc3)[C@H]2SC1` [Cefadroxil] (concentration: 25 µM) returned a cell count of 0.895 ± 0.079.
`CC[C@H]1OC(=O)[C@H](C)[C@@H](O[C@H]2C[C@@](C)(OC)[C@@H](O)[C@H](C)O2)[C@H](C)[C@@H](O[C@@H]2O[C@H](C)C[C@H](N(C)C)[C@H]2O)[C@](C)(O)C[C@@H](C)CN(C)[C@H](C)[C@@H](O)[C@]1(C)O` [Azithromycin] (concentration: 25 µM) yielded a cell count of 0.628 ± 0.078.
`O=P(O)(O)C(O)(Cc1cccnc1)P(=O)(O)O` [Risredonic Acid] (concentration: 25 µM) yielded a cell count of 0.428 ± 0.091.
The compound `COc1cccc2c1C(=O)c1c(O)c3c(c(O)c1C2=O)C[C@@](O)(C(=O)CO)C[C@@H]3O[C@H]1C[C@H](N)[C@@H](O)[C@H](C)O1` [Epirubicin·HCl] (concentration: 250 nM) had a cell count of 0.206 ± 0.052.
With `COc1ccc(OC)c(C(O)CNC(=O)CN)c1` (stereo not drawn) [Midodrine·HCl] (concentration: 25 µM), the cell count came to 0.55 ± 0.15.
